Unmarked numbers belong to inactive results.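 Rule for the calls: active = AUC reduced over 20% with Padj below 0.05 in at least 2 of 3 replicates; inactive = otherwise.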
Experiments:
Assay in all cases: growth AUC relative to DMSO control (median of replicates) (fraction); higher = more growth (less inhibition), active = hit call of the paper
Conditions in all cases: 20 µM; 24 h
Akkermansia muciniphila = system: Akkermansia muciniphila
Method in brief: (§1)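 Each value is the median of three biological replicates, grown on separate days, of a gut bacterial monoculture incubated anaerobically at 37 °C in mGAM with 20 µM compound (1% DMSO). Cultures started at OD600 0.05 and were read at OD600 hourly for 24 h, with the minimum OD set to 0. Area under the growth curve was normalised to the plate median of solvent-only wells, or to row and column medians on the industrial chemical plate.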

Bacteroides caccae = system: Bacteroides caccae
Method in brief: as §1

Bacteroides clarus = system: Bacteroides clarus
Method in brief: as §1

Bacteroides dorei = system: Bacteroides dorei
Method in brief: as §1

Bacteroides stercoris = system: Bacteroides stercoris
Method in brief: as §1

[1] = system: Bacteroides thetaiotaomicron
Method in brief: as §1

Bacteroides uniformis = system: Bacteroides uniformis
Method in brief: as §1

[2] = system: Bifidobacterium longum subsp. longum
Method in brief: as §1

Clostridium difficile = system: Clostridium difficile
Method in brief: as §1

Collinsella aerofaciens = system: Collinsella aerofaciens
Method in brief: as §1

Coprococcus comes = system: Coprococcus comes
Method in brief: as §1

Escherichia coli ED1a = system: Escherichia coli ED1a
Method in brief: as §1

Escherichia coli IAI1 = system: Escherichia coli IAI1
Method in brief: as §1

Eubacterium rectale = system: Eubacterium rectale
Method in brief: as §1

[3] = system: Fusobacterium nucleatum subsp. animalis
Method in brief: as §1

Lactobacillus gasseri = system: Lactobacillus gasseri
Method in brief: as §1

Lactobacillus paracasei = system: Lactobacillus paracasei
Method in brief: as §1

Odoribacter splanchnicus = system: Odoribacter splanchnicus
Method in brief: as §1

[4] = system: Parabacteroides distasonis
Method in brief: as §1

Parabacteroides merdae = system: Parabacteroides merdae
Method in brief: as §1

Row | SMILES | growth AUC (Akkermansia muciniphila) | growth AUC (Bacteroides caccae) | growth AUC (Bacteroides clarus) | growth AUC (Bacteroides dorei) | growth AUC (Bacteroides stercoris) | growth AUC [1] | growth AUC (Bacteroides uniformis) | growth AUC [2] | growth AUC (Clostridium difficile) | growth AUC (Collinsella aerofaciens) | growth AUC (Coprococcus comes) | growth AUC (Escherichia coli ED1a) | growth AUC (Escherichia coli IAI1) | growth AUC (Eubacterium rectale) | growth AUC [3] | growth AUC (Lactobacillus gasseri) | growth AUC (Lactobacillus paracasei) | growth AUC (Odoribacter splanchnicus) | growth AUC [4] | growth AUC (Parabacteroides merdae)
1 | O=[N+]([O-])NC1=NCOCN1Cc1cnc(Cl)s1 | 1.23 | 0.994 | 1.04 | 1.01 | 1.19 | 0.979 | 0.964 | 0.917 | 0.999 | 0.971 | 0.971 | 0.992 | 0.997 | 1.1 | 1.15 | 0.809 | 0.988 | 1.04 | 1.01 | 0.965
2 | CC(=O)CC(c1ccco1)c1c(O)c2ccccc2oc1=O (stereo not given) | 0.866 | 1.01 | 0.957 | 1 | 1 | 0.98 | 0.968 | 0.95 | 1.02 | 0.967 | 1.01 | 0.994 | 0.987 | 0.985 | 0.986 | 1.03 | 1.05 | 0.978 | 0.958 | 1.01
3 | CC1(C)[C@H](C=C(Cl)Cl)[C@H]1C(=O)OCc1c(F)c(F)cc(F)c1F | 0.957 | 1.02 | 0.992 | 1.07 | 1.03 | 0.993 | 1.04 | 0.954 | 1.08 | 1 | 1 | 1.01 | 1.03 | 0.957 | 1.04 | 1.02 | 0.947 | 1.02 | 0.999 | 0.989
4 | CC(C)C1(C)N=C(c2ncccc2C(=O)O)NC1=O (stereo not given) | 0.976 | 0.918 | 1.01 | 0.761 | 1.17 | 0.974 | 1.02 | 1 | 0.991 | 0.978 | 1.02 | 0.993 | 0.974 | 1.01 | 1.04 | 0.946 | 1.03 | 0.989 | 1.04 | 0.997
5 | CNC(=O)O/N=C(\SC)C(=O)N(C)C | 1.01 | 0.999 | 0.967 | 1.05 | 1.05 | 0.993 | 1.01 | 0.957 | 0.965 | 0.999 | 0.971 | 0.985 | 0.987 | 1 | 0.979 | 1.09 | 0.883 | 0.975 | 0.99 | 0.973
6 | Nc1c([N+](=O)[O-])ccc(Oc2ccccc2)c1Cl | 0.741 | 0.964 | 0.861 | 0.941 | 0.925 | 0.941 | 0.978 | 0.871 | 0.982 | 0.897 | 0.903 | 1.01 | 1.01 | 0.887 | 0.947 | 1.02 | 0.832 | 0.935 | 0.951 | 0.912
7 | CCOP(=S)(OCC)SCSP(=S)(OCC)OCC | 0.958 | 1 | 0.949 | 0.974 | 1.04 | 1.01 | 0.981 | 1.03 | 0.995 | 0.996 | 0.997 | 0.983 | 1.01 | 0.954 | 1.04 | 0.988 | 1.07 | 1.01 | 1 | 0.997
8 | O=C(OC1CCCCC1)c1ccccc1C(=O)OC1CCCCC1 | 1 | 0.967 | 0.997 | 0.985 | 1.09 | 0.951 | 0.985 | 1 | 0.995 | 0.943 | 0.97 | 1 | 0.99 | 0.946 | 1.01 | 1.08 | 1.02 | 0.991 | 0.957 | 1
9 | CCNc1nc(NC(C)C)nc(SC)n1 | 0.916 | 0.959 | 0.997 | 0.976 | 1.19 | 0.985 | 1 | 0.988 | 0.999 | 0.983 | 1.01 | 0.974 | 0.989 | 1 | 1.13 | 0.987 | 0.992 | 0.999 | 1.01 | 1.04
10 | CCOP(=S)(OCC)Oc1ccc2c(C)c(Cl)c(=O)oc2c1 | 1.1 | 0.952 | 0.957 | 0.98 | 0.891 | 0.934 | 0.95 | 0.968 | 1 | 1 | 1 | 1.02 | 1.01 | 1.11 | 1.01 | 0.991 | 0.998 | 1.01 | 0.748 (active) | 0.897
11 | O=P(Oc1ccccc1)(Oc1ccccc1)Oc1ccccc1 | 0.805 | 0.898 | 0.958 | 0.96 | 0.755 (active) | 0.901 | 0.923 | 0.919 | 1 | 1.02 | 0.937 | 1 | 0.993 | 0.977 | 0.828 | 0.943 | 0.958 | 1.01 | 0.594 (active) | 0.842
12 | COc1cc(OC)nc(Sc2cccc(Cl)c2C(=O)O)n1 | 1.28 | 1.01 | 0.98 | 0.959 | 0.977 | 1.02 | 0.986 | 1 | 1.01 | 0.964 | 1.02 | 0.981 | 0.977 | 1.04 | 0.941 | 0.897 | 0.971 | 0.985 | 0.906 | 0.975
13 | c1cc2ccc3cccc4ccc(c1)c2c34 | 0.918 | 0.992 | 1 | 0.997 | 1.01 | 0.997 | 1.02 | 0.948 | 0.959 | 0.946 | 0.914 | 0.958 | 0.982 | 1.04 | 0.945 | 0.993 | 0.934 | 1 | 0.751 (active) | 0.976
14 | CCOP(=S)(OCC)SCS(=O)(=O)C(C)(C)C | 0.89 | 1.02 | 0.944 | 0.994 | 0.976 | 1.01 | 1.01 | 0.966 | 0.98 | 1.02 | 0.991 | 1.01 | 0.966 | 1.08 | 0.964 | 1.02 | 1.03 | 0.979 | 1.02 | 0.986
15 | CC(Cl)(Cl)C(=O)O | 0.869 | 1.05 | 1.02 | 1.02 | 1.02 | 1.01 | 1.02 | 0.983 | 0.999 | 1.02 | 0.998 | 1.02 | 0.98 | 0.996 | 1.02 | 1.05 | 0.977 | 0.969 | 1.02 | 0.961
16 | CN(C)C(=O)Nc1ccc(Cl)cc1 | 0.948 | 1.02 | 0.971 | 1.01 | 1.05 | 0.973 | 1.02 | 0.99 | 0.979 | 1.03 | 0.985 | 1.01 | 0.97 | 0.996 | 1.02 | 1.05 | 1.03 | 0.963 | 0.938 | 1
